Reference: PubChem BioAssay (Tox21)
Values without a mark were called inactive. Records with an inconclusive call do not appear. Where a call stands in place of a potency, no number is given. The source made the active and inactive calls. Unless noted, calls follow the shape of the dose curve; as a rule, active = well fitted curve in the direction sought with a large enough effect in the repeat runs; inconclusive = weak or mixed curves; inactive = no such curve, though single readings can be large; an effect the other way counts as inactive or inconclusive.

Assays:
[1] = qHTS assay to identify small molecule agonists of the androgen receptor (AR) signaling pathway in the presence of an antagonist - cell viability counter screen (AID 1259379); also: nearly all actives have a fitted effect of over 25% in size; also: potency is read from the fitted curve at half-maximal effect
Summary of the method: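 Cytotoxicity counter-screen run in the same wells as the nilutamide-challenged (3.0 µM final) AR agonist assay in MDA-kb2 cells. Compounds tested at 15 concentrations for 16 h, 37 °C without CO2; CellTiter-Fluor fluorescence read.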

[2] = qHTS assay to identify small molecule agonists of the estrogen receptor beta (ER-beta) signaling pathway - cell viability counter screen (AID 1259380); also: nearly all actives have a fitted effect of over 30% in size; also: potency is read from the fitted curve at half-maximal effect
Summary of the method: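 Cell viability counter screen: CellTiter-Glo luminescence (30 min, room temperature) measured in the same wells as the beta-lactamase readout, after 16 hr compound exposure at 37C of ER-beta-bla HEK293T cells in 2% charcoal-stripped FBS medium.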

[3] = molecular target: Androgen receptor (Homo sapiens) (UniProt P10275); experiment: qHTS assay to identify small molecule agonists of the androgen receptor (AR) signaling pathway in the presence of an antagonist (AID 1259381; calls by dose curve; also: nearly all actives have a fitted effect of over 15% in size)
Chain of Androgen receptor (Homo sapiens) (P10275 whole entry, looked up): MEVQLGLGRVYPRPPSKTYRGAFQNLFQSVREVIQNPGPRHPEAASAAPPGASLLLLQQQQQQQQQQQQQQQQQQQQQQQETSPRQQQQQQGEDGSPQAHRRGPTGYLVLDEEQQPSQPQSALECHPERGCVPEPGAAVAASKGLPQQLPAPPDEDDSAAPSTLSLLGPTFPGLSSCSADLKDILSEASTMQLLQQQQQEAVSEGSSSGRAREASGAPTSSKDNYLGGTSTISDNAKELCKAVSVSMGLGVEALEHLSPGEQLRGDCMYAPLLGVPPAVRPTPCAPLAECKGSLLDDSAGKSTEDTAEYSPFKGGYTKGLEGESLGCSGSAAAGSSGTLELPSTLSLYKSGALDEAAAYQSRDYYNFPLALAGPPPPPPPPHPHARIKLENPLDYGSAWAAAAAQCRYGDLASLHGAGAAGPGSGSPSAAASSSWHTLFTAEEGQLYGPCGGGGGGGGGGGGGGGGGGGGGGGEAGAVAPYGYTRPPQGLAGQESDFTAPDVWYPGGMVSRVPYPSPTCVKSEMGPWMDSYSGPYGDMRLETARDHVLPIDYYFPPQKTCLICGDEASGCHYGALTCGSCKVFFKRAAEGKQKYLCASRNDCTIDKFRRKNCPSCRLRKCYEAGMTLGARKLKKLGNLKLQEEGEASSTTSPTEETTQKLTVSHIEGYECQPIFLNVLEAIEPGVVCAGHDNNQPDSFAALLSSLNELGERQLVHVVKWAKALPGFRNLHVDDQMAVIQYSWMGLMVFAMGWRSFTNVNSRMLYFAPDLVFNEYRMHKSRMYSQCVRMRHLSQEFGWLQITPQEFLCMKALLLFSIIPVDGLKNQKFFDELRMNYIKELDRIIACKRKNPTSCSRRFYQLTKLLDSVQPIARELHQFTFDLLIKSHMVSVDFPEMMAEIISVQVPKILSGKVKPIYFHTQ
Summary of the method: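 Agonist-mode confirmation run against 3.0 uM final nilutamide: compounds titrated at 15 concentrations onto MDA-kb2 MMTV-luciferase reporter cells. Luminescence measured with ONE-Glo following 16 hr incubation, 37C, 0% CO2.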

[4] = qHTS assay to identify small molecule antagonists of the estrogen receptor beta (ER-beta) signaling pathway - cell viability counter screen (AID 1259382); also: nearly all actives have a fitted effect of over 55% in size; also: potency is read from the fitted curve at half-maximal effect
Summary of the method: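 Cytotoxicity was measured in the same wells by CellTiter-Glo luminescence after 30 min at room temperature. Cells were ER-beta-bla HEK293T in charcoal-stripped serum, given compound together with 1 nM E2 and incubated 16 h at 37C.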

[5] = molecular target: Estrogen receptor (Homo sapiens) (UniProt P03372); experiment: qHTS assay to identify small molecule agonists of the estrogen receptor alpha (ER-alpha) signaling pathway in the presence of an antagonist (AID 1259383; calls by dose curve; also: top concentration of the series differs between compounds; nearly all actives have a fitted effect of over 15% in size)
Chain of Estrogen receptor (Homo sapiens) (P03372 whole entry, looked up): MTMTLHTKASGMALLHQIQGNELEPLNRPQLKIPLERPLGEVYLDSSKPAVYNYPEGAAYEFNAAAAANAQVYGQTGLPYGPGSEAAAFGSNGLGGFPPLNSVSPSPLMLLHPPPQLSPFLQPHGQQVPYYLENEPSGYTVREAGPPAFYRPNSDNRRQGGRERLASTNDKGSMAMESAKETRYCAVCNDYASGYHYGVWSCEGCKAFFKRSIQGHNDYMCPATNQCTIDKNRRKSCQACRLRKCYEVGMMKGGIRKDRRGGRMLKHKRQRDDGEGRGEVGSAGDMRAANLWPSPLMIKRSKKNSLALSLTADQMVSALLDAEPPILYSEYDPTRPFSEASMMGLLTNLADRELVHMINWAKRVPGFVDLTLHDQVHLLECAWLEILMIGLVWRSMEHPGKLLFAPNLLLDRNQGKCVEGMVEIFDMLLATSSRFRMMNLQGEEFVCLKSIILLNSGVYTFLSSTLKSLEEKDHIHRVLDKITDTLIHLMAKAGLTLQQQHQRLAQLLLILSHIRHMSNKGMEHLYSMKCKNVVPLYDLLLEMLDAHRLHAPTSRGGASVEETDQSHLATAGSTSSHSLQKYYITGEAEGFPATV
Summary of the method: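 Agonist-mode confirmation run in the presence of 10.0nM (final) ICI-182,780 antagonist. The reporter was ERE-driven luciferase in VM7Luc4E2 cells, grown in charcoal-stripped serum. Cells were exposed to 15-concentration compound series for 22hr, then ONE-Glo luminescence was read.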

[6] = qHTS assay to identify small molecule agonists or antagonists of the thyroid stimulating hormone receptor (TSHR) signaling pathway - wild type cell line counter screen (AID 1259384; calls by dose curve)
Summary of the method: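 Counter screen in untransfected Hek293: compounds (15-point titration, triplicate) plus phosphodiesterase inhibitor Ro20-1724 added after 18 h plating; 30 min RT. Intracellular cAMP via competitive d2/cryptate immunoassay, 1 h incubation.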

[7] = molecular target: Thyrotropin receptor (Homo sapiens) (UniProt P16473); experiment: qHTS assay to identify small molecule antagonists of the thyroid stimulating hormone receptor (TSHR) signaling pathway (AID 1259385; calls by dose curve; also: nearly all actives have a fitted effect of over 20% in size; also: potency is read from the fitted curve at half-maximal effect)
Chain of Thyrotropin receptor (Homo sapiens) (P16473 whole entry, looked up): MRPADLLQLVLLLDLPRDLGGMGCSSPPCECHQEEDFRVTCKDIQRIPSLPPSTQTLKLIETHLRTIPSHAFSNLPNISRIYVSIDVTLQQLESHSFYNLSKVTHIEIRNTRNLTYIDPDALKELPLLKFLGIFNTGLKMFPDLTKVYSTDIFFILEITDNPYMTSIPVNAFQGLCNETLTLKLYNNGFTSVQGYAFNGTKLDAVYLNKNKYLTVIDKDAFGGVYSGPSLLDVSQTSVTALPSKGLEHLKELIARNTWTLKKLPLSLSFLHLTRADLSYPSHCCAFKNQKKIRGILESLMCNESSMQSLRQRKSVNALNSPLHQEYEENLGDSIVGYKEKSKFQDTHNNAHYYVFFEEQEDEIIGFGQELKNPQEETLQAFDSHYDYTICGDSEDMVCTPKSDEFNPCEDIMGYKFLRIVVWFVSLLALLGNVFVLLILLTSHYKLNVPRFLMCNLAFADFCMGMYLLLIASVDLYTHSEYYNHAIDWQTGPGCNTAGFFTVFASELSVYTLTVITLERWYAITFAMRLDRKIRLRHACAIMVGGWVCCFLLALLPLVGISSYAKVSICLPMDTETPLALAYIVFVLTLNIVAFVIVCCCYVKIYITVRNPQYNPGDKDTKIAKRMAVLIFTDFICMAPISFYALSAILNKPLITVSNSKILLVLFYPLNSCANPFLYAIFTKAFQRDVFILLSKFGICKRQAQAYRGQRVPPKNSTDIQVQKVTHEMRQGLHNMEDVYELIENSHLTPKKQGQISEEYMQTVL
Summary of the method: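 Antagonist mode: compound-treated TSHR-expressing HEK293 cells were stimulated with 1.5 ng/mL TSH (final) in presence of Ro20-1724 for 30 min at RT. HTRF cAMP detection after 1 h; each compound tested at 15 concentrations, triplicate.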

[8] = qHTS assay to identify small molecule agonists of the estrogen receptor alpha (ER-alpha) signaling pathway in the presence of an antagonist - cell viability counter screen (AID 1259386); also: series mostly up to about 92 µM; nearly all actives have a fitted effect of over 30% in size
Summary of the method: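 Compounds tested at 15 concentrations for 22 h at 37C alongside 10.0nM (final) ICI-182,780 antagonist, in VM7Luc4E2 cells grown in phenol red-free, charcoal-stripped medium. Viability read by CellTiter-Fluor fluorescence after 1 h reagent incubation.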

[9] = qHTS assay to identify small molecule antagonists of the progesterone receptor (PR) signaling pathway - cell viability counter screen (AID 1346798); also: nearly all actives have a fitted effect of over 50% in size; also: potency is read from the fitted curve at half-maximal effect
Summary of the method: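 PR-UAS-bla HEK293T cells, 3,000/well in 2% charcoal-stripped FBS medium, dosed with compounds plus R5020 agonist and incubated 16 h at 37C. Viability then measured in the same wells by CellTiter-Glo luminescence after 30 min at RT.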

[10] = qHTS assay to identify small molecule antagonists of the TGF-beta/Smad signaling pathway - cell viability counter screen (AID 1346824); also: nearly all actives have a fitted effect of over 50% in size
Summary of the method: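 Cytotoxicity counter-screen run in the same wells as the beta-lactamase Smad reporter read: CellTiter-Glo luminescence after 30 min at room temperature. HEK 293T SBE-bla cells had 5 hr compound exposure at 37 C with TGF-beta1 (0.25 ng/mL stock).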

[11] = qHTS assay to identify small molecule agonists of the TGF-beta/Smad signaling pathway - cell viability counter screen (AID 1346829); also: top concentration of the series differs between compounds; nearly all actives have a fitted effect of over 45% in size
Summary of the method: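 Same-well cytotoxicity: CellTiter-Glo added after the 2 hr room-temperature beta-lactamase substrate step, luminescence measured 30 min later; cells had 5 hr of compound at 37 C.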

[12] = molecular target: Thyrotropin-releasing hormone receptor (Homo sapiens) (UniProt P34981); experiment: qHTS assay to identify small molecule antagonists of the thyrotropin-releasing hormone receptor (TRHR) signaling pathway (AID 1346877; active = well fitted inhibition curve with a large enough effect in the repeat runs, not every such curve was filed as active; also: potency is read from the fitted curve at half-maximal effect)
Chain of Thyrotropin-releasing hormone receptor (Homo sapiens) (P34981 whole entry, looked up): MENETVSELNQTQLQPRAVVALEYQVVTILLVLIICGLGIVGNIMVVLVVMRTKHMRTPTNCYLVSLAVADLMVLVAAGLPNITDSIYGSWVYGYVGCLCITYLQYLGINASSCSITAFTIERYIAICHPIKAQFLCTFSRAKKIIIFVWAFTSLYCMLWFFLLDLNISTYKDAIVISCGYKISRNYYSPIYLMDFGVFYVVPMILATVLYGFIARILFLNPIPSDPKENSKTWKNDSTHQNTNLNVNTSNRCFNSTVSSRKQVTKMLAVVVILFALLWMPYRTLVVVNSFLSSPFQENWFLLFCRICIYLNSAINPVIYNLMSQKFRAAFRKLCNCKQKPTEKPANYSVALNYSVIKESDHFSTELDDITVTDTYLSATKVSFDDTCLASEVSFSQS
Summary of the method: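 Antagonist mode: after a 5 min room-temperature compound exposure, cells were stimulated with 1 nM (final) TRH. Dye-loaded TRHR-HEK293 cells were used, and calcium-dependent fluorescence was followed for 3 min, with 15-point titrations run in triplicate.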

[13] = molecular target: Thyrotropin-releasing hormone receptor (Homo sapiens) (UniProt P34981); experiment: qHTS assay to identify small molecule agonists of the thyrotropin-releasing hormone receptor (TRHR) signaling pathway (AID 1346891; calls by dose curve; also: potency is read from the fitted curve at half-maximal effect; as to activation: series mostly up to about 58 µM)
Summary of the method: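 HEK293 cells expressing TRHR plated 18 h at 37 C/5% CO2, calcium dye-loaded 2 h at 37 C, then compound added (agonist mode); kinetic calcium fluorescence read 3 min at 1 s intervals; 15 concentrations in triplicate.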

[14] = molecular target: Estrogen receptor beta (Homo sapiens) (UniProt Q92731); experiment: qHTS assay to identify small molecule antagonists of the estrogen receptor beta (ER-beta) signaling pathway (AID 1259378; active = well fitted inhibition curve with a large enough effect in the signal ratio in the repeat runs, not every such curve was filed as active; the % refers to the signal ratio)
Chain of Estrogen receptor beta (Homo sapiens) (Q92731 whole entry, looked up): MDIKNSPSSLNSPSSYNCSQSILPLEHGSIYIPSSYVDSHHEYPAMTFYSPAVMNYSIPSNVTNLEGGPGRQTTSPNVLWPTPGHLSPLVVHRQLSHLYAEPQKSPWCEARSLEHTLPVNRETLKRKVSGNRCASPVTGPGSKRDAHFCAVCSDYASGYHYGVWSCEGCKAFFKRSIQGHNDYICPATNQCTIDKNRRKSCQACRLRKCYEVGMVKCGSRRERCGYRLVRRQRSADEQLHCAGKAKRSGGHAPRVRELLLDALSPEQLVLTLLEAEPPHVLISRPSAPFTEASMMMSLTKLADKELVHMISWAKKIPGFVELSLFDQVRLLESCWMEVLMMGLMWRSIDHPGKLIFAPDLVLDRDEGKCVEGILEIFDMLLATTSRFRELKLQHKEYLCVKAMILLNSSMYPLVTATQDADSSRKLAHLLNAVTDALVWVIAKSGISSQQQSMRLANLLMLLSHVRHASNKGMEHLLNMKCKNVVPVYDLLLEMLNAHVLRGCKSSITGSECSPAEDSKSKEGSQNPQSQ
Summary of the method: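 Antagonist mode: compounds added to beta-lactamase reporter HEK293T ER-beta-UAS cells stimulated with E2 (1nM final), 16 hr at 37C. LiveBLAzer B/G FRET substrate, 2 hours room temperature, fluorescence read-out.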

[15] = molecular target: Progesterone receptor (Homo sapiens) (UniProt P06401); experiment: qHTS assay to identify small molecule agonists of the progesterone receptor (PR) signaling pathway (AID 1346784; calls by dose curve; also: nearly all actives have a fitted effect of over 30% in size)
Chain of Progesterone receptor (Homo sapiens) (P06401 whole entry, looked up): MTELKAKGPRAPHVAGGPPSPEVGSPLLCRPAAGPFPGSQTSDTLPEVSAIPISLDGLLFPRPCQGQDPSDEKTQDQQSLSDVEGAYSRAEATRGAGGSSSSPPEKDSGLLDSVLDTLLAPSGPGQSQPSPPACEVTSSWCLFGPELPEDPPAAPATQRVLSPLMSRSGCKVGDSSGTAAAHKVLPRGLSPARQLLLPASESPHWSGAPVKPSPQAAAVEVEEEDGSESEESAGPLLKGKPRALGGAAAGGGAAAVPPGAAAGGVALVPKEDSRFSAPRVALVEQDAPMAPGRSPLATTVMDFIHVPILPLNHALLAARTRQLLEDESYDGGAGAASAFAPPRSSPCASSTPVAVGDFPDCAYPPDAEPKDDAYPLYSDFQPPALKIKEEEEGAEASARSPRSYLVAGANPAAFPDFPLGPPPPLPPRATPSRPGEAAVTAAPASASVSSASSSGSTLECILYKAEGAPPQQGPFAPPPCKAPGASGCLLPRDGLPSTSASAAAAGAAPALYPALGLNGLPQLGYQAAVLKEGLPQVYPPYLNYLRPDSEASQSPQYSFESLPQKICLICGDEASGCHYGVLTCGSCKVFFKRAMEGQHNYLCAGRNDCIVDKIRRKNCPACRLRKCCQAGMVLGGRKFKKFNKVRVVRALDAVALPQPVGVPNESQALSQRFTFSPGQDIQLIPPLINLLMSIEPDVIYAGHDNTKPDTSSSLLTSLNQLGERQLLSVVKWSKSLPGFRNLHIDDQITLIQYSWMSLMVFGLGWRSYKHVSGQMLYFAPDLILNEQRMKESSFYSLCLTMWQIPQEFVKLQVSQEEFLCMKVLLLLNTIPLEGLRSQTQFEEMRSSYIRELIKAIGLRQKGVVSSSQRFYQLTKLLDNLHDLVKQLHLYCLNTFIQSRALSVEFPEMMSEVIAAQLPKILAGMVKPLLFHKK
Summary of the method: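 PR-UAS-bla HEK 293T cells (beta-lactamase reporter under UAS) in 2% charcoal-stripped FBS, dosed with 23 nL compound after 6 hr, incubated 16hr at 37C. LiveBLAzer B/G FRET substrate added, fluorescence read after 2 hours.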

[16] = molecular target: Progesterone receptor (Homo sapiens) (UniProt P06401); experiment: qHTS assay to identify small molecule antagonists of the progesterone receptor (PR) signaling pathway (AID 1346795; active = well fitted inhibition curve with a large enough effect in the signal ratio in the repeat runs, not every such curve was filed as active; the % refers to the signal ratio; also: potency is read from the fitted curve at half-maximal effect)
Summary of the method: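 PR-UAS-bla HEK293T cells with beta-lactamase reporter under UAS control, in 2% charcoal-stripped FBS, treated with compounds plus 1 nM promegestone (R5020, final) for 16 hr at 37C. Read-out: FRET beta-lactamase substrate fluorescence after 2 hr at room temperature.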

[17] = Human pregnane X receptor (PXR) small molecule agonists, qHTS cell viability counter screen (AID 1346977); also: nearly all actives have a fitted effect of over 50% in size; also: potency is read from the fitted curve at half-maximal effect
Summary of the method: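 PXR-Luc HepG2 cells (2,000/well, 5% charcoal-stripped FBS) preincubated 5 hr, then exposed to compounds 24 hr at 37 C. Viability read in the same wells by CellTiter-Fluor fluorescence, reagent added at 23 hr, 1 hr incubation.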

[18] = qHTS assay to identify small molecule agonists of the progesterone receptor (PR) signaling pathway - cell viability counter screen (AID 1346799; calls by dose curve; also: nearly all actives have a fitted effect of over 45% in size; also: potency is read from the fitted curve at half-maximal effect)
Summary of the method: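 Counter screen in the PR-UAS-bla HEK293T wells (2% charcoal-stripped FBS, 16 h compound exposure at 37 C) after the bla read. CellTiter-Glo added, 30 min at room temperature, luminescence read as cell viability.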

[19] = qHTS assay to identify small molecule agonists of the TGF-beta/Smad signaling pathway (AID 1346859; active = well fitted activation curve with a large enough effect in the signal ratio in the repeat runs, not every such curve was filed as active; the % refers to the signal ratio; also: series mostly up to about 77 µM)
Summary of the method: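 SBE-bla HEK293T cells plated overnight, then compound exposure for 5 h at 37 C. Beta-lactamase reporter read with LiveBLAzer B/G FRET substrate after 2 h at room temperature, fluorescence at 405 nm excitation, 460/530 nm emission.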

With `[CH3][Hg][Cl]` the Potency [1] was 21.6 µM (active), the Potency [2] was 60.9 µM (active) and the Potency [3] was “inactive”. The Potency [4] was “inactive”, the Potency [5] was “inactive” and the outcome [6] was “inactive”. The Potency [7] was 17.2 µM (active), the Potency [8] was “inactive” and the Potency [9] was “inactive”. The Potency [10] was “inactive”, the Potency [11] was “inactive” and the Potency [12] was 30.1 µM (active). The Potency [13] was 17.3 µM (active).

For `Cc1cc(Cl)ccc1O[C@H](C)C(=O)O`, the Potency [14] was “inactive”, the Potency [1] was “inactive” and the Potency [4] was “inactive”. The Potency [5] was “inactive”, the Potency [8] was “inactive” and the Potency [15] was “inactive”. The Potency [16] was “inactive”, the Potency [9] was “inactive” and the Potency [10] was “inactive”. For the same compound, the Potency [11] was “inactive” and the Potency [17] was “inactive”.

With `FC(F)(F)c1cccc(C2=CCN(CCc3ccc4ccccc4c3)CC2)c1` the Potency [14] was “inactive”, the Potency [1] was “inactive” and the Potency [4] was “inactive”. For the same compound, the Potency [8] was “inactive”, the Potency [15] was “inactive” and the Potency [9] was “inactive”. The Potency [18] was “inactive”, the Potency [10] was “inactive” and the Potency [11] was “inactive”. The outcome [19] was “inactive”, the Potency [12] was “inactive” and the Potency [13] was “inactive”. The Potency [17] was “inactive”.

For `N#Cc1c(-c2ccc(Cl)cc2)[nH]c(C(F)(F)F)c1Br`, the Potency [1] was 0.969 µM (active), the Potency [2] was 24.3 µM (active) and the Potency [3] was “inactive”. The Potency [4] was 38.6 µM (active), the Potency [5] was “inactive” and the outcome [6] was “inactive”. The Potency [7] was “inactive”, the Potency [9] was 4.33 µM (active) and the Potency [18] was 6.86 µM (active). For the same compound, the Potency [11] was “inactive”, the Potency [12] was “inactive” and the Potency [13] was “inactive”. For the same compound, the Potency [17] was 0.77 µM (active).

With `CCOc1cc(C(C)(C)C)ccc1C1COC(c2c(F)cccc2F)=N1` (stereo unspecified) the Potency [1] was “inactive”, the Potency [2] was 18.6 µM (active) and the Potency [3] was “inactive”. The Potency [4] was 29.5 µM (active), the Potency [5] was “inactive” and the Potency [8] was “inactive”. The Potency [16] was 23.4 µM (active), the Potency [9] was 37.1 µM (active) and the Potency [11] was “inactive”. For the same compound, the outcome [19] was “inactive”, the Potency [12] was “inactive” and the Potency [13] was “inactive”.

In the case of `O=C(NC(=O)c1c(F)cccc1F)Nc1cc(Cl)c(OC(F)(F)C(F)F)c(Cl)c1`, the Potency [14] is reported as “inactive”, the Potency [1] is reported as “inactive” and the Potency [3] is reported as “inactive”. For the same compound, the Potency [4] was “inactive”, the Potency [5] was “inactive” and the outcome [6] was “inactive”. For the same compound, the Potency [7] was “inactive”, the Potency [8] was “inactive” and the Potency [15] was “inactive”. For the same compound, the Potency [16] was “inactive”, the Potency [9] was “inactive” and the Potency [10] was “inactive”. For the same compound, the Potency [11] was “inactive”, the outcome [19] was “inactive” and the Potency [12] was “inactive”. The Potency [13] was “inactive” and the Potency [17] was “inactive”.

For `COP(=O)(CCC(=O)NCO)OC`, the Potency [1] was “inactive”, the Potency [2] was “inactive” and the Potency [3] was “inactive”. For the same compound, the Potency [4] was “inactive”, the Potency [5] was “inactive” and the outcome [6] was “inactive”. The Potency [7] was “inactive”, the Potency [8] was “inactive” and the Potency [15] was “inactive”. For the same compound, the Potency [9] was “inactive”, the Potency [18] was “inactive” and the Potency [10] was “inactive”. The Potency [11] was “inactive”, the outcome [19] was “inactive” and the Potency [12] was “inactive”. The Potency [13] was “inactive” and the Potency [17] was “inactive”.
